Assay results taken from PubChem BioAssay (EPA / NIEHS).
Activity calls are given as the source filed them. The calls were made as follows: active = hit-call score of the fitted dose curve at least 0.9, where 1 is the maximum; inactive = score below 0.9.

Experiments:
Settings in all cases: mRNA level, 48 h; actives raise or lower the signal
[1] = read-out: Forkhead box O1 (FOXO1), FOXO1 (gene 2308); experiment: LTEA_HepaRG_FOXO1: Life Technologies and Expression Analysis (LTEA) Assay for Forkhead box O1 (FOXO1) using HepaRG (AID 2283456)
Outline: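 Using one lot of HepaRG hepatic cells kept in 0.5% DMSO, the team applied test chemicals in duplicate, half-log dilutions from 100 uM, for 48 h. Expression, normalised to ACTB/GAPDH/POLR2A, was compared with vehicle in either direction.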

[2] = read-out: growth arrest and DNA damage 45 (GADD45A), GADD45A (gene 1647); experiment: LTEA_HepaRG_GADD45A: Life Technologies and Expression Analysis (LTEA) Assay for growth arrest and DNA damage 45 (GADD45A) using HepaRG (AID 2283458)
Outline: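 Transcript induction or loss, quantified by TaqMan qRT-PCR against three housekeeping genes, is the read-out. HepaRG cells received chemicals for 48 h across eight half-log concentrations from 100 uM in 0.5% DMSO; gain and loss fitted relative to DMSO.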

[3] = read-out: Forkhead box O3 (FOXO3), FOXO3 (gene 2309); experiment: LTEA_HepaRG_FOXO3: Life Technologies and Expression Analysis (LTEA) Assay for Forkhead box O3 (FOXO3) using HepaRG (AID 2283459)
Outline: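 Gene-expression endpoint: FOXO3 transcript level by qRT-PCR in HepaRG cultures treated 48 h with chemicals up to 100 uM (half-log, 0.5% DMSO vehicle).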

[4] = read-out: ABC Transporter (ABCB1), ABCB1 (gene 5243); experiment: LTEA_HepaRG_ABCB1: Life Technologies and Expression Analysis (LTEA) Assay for ABC Transporter (ABCB1) using HepaRG (AID 2283460)
Outline: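 Human liver HepaRG line treated 48 h with up to 100 uM compound (eight half-log points, 0.5% DMSO); ABCB1 mRNA change fitted bidirectionally against DMSO controls.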

[5] = read-out: growth arrest and DNA damage 45 (GADD45B), GADD45B (gene 4616); experiment: LTEA_HepaRG_GADD45B: Life Technologies and Expression Analysis (LTEA) Assay for growth arrest and DNA damage 45 (GADD45B) using HepaRG (AID 2283461)
Outline: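 Human HepaRG monolayers receive chemicals for 48 h at eight half-log concentrations, highest 100 uM, in 0.5% DMSO. Expression is measured by TaqMan qRT-PCR and normalized to ACTB, GAPDH and POLR2A.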

[6] = read-out: ABC Transporter (ABCC3), ABCC3 (gene 8714); experiment: LTEA_HepaRG_ABCC3: Life Technologies and Expression Analysis (LTEA) Assay for ABC Transporter (ABCC3) using HepaRG (AID 2283462)
Outline: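 Transcriptional change of ABCC3 in HepaRG after 48 h treatment, determined by qRT-PCR normalized to endogenous controls. Concentrations spanned eight half-log steps to 100 uM in 0.5% DMSO.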

[7] = read-out: ABC Transporter (ABCB11), ABCB11 (gene 8647); experiment: LTEA_HepaRG_ABCB11: Life Technologies and Expression Analysis (LTEA) Assay for ABC Transporter (ABCB11) using HepaRG (AID 2283463)
Outline: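 Using HepaRG cultures held in 0.5% DMSO, chemicals were tested at half-log dilutions from 100 uM for 48 h. Induction or suppression of ABCB11 mRNA, normalized to ACTB, GAPDH and POLR2A, was fitted bidirectionally against vehicle.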

[8] = read-out: ABC Transporter (ABCC2), ABCC2 (gene 1244); experiment: LTEA_HepaRG_ABCC2: Life Technologies and Expression Analysis (LTEA) Assay for ABC Transporter (ABCC2) using HepaRG (AID 2283464)
Outline: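 After plating and 48 h culture, HepaRG medium is replaced with serum-free induction medium and chemicals are added (8 concentrations, max 100 uM, 0.5% DMSO) for 48 h. Total RNA then undergoes qRT-PCR for ABCC2 with housekeeping normalization.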

[9] = read-out: Broad substrate specificity ATP-binding cassette transporter ABCG2 (Homo sapiens) (UniProt Q9UNQ0); experiment: LTEA_HepaRG_ABCG2: Life Technologies and Expression Analysis (LTEA) Assay for ABC Transporter (ABCG2) using HepaRG (AID 2283465)
Outline: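 Gene expression of ABCG2 in HepaRG liver cells is quantified by qRT-PCR following 48 h exposure across an eight-point series topping at 100 uM. Values come from bidirectional fitting relative to DMSO vehicle.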

[10] = read-out: Peroxisomal acyl-coenzyme A oxidase 1 (ACOX1) gene, ACOX1 (gene 51); experiment: LTEA_HepaRG_ACOX1: Life Technologies and Expression Analysis (LTEA) Assay for Peroxisomal acyl-coenzyme A oxidase 1 (ACOX1) gene using HepaRG (AID 2283467)
Outline: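 Human HepaRG hepatic cultures, 48 h treatment with test chemicals up to 100 uM. ACOX1 expression read by qRT-PCR relative to 0.5% DMSO vehicle.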

[11] = read-out: Alkaline Phosphatase, Placental (ALPP) gene, ALPP (gene 250); experiment: LTEA_HepaRG_ALPP: Life Technologies and Expression Analysis (LTEA) Assay for Alkaline Phosphatase, Placental (ALPP) gene using HepaRG (AID 2283468);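 as to AC50: differentiated human HepaRG liver cells in serum-free induction medium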
Outline: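 Using human liver HepaRG cells, chemicals are tested in duplicate over 48 h at half-log concentrations topping at 100 uM; phenobarbital 1 mM serves as induction control. ALPP mRNA change by qRT-PCR, bidirectional fit against vehicle.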

[12] = read-out: Bcl-2 (BAD) gene, BAD (gene 572); experiment: LTEA_HepaRG_BAD: Life Technologies and Expression Analysis (LTEA) Assay for Bcl-2 (BAD) gene using HepaRG (AID 2283469)
Outline: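 Activity values reflect up- or down-regulation of BAD mRNA in human HepaRG hepatic cells treated 48 h in serum-free medium, with eight-point half-log dosing capped at 100 uM and 0.5% DMSO vehicle.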

[13] = read-out: Bcl-2 (BAX) gene, BAX (gene 581); experiment: LTEA_HepaRG_BAX: Life Technologies and Expression Analysis (LTEA) Assay for Bcl-2 (BAX) gene using HepaRG (AID 2283470)
Outline: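 Cells were thawed, plated for 48 h, moved to serum-free induction medium and dosed for 48 h (highest concentration 100 uM, half-log steps, 0.5% DMSO). Total RNA was then analysed for BAX expression by qRT-PCR.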

[14] = read-out: adenosine kinase (ADK) gene, ADK (gene 132); experiment: LTEA_HepaRG_ADK: Life Technologies and Expression Analysis (LTEA) Assay for adenosine kinase (ADK) gene using HepaRG (AID 2283471)
Outline: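 Differentiated HepaRG cells dosed 48 h in serum-free induction medium, 0.5% DMSO vehicle, eight half-log concentrations from 100 uM, in duplicate. ADK mRNA by TaqMan qRT-PCR normalised to ACTB, GAPDH, POLR2A; bidirectional fit versus DMSO.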

[15] = read-out: Alpha-fetoprotein (AFP) gene, AFP (gene 174); experiment: LTEA_HepaRG_AFP: Life Technologies and Expression Analysis (LTEA) Assay for Alpha-fetoprotein (AFP) gene using HepaRG (AID 2283472)
Outline: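 Chemicals were tested on differentiated HepaRG cells for 48 hours at eight concentrations up to 100 uM, with 0.5% DMSO as vehicle. AFP expression was then quantified by qRT-PCR and analyzed for gain or loss relative to DMSO.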

[16] = read-out: BCL2L11 (gene 10018); experiment: LTEA_HepaRG_BCL2L11: Life Technologies and Expression Analysis (LTEA) Assay for Bcl-2 (BCL2L11) gene using HepaRG (AID 2283473)
Outline: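 Human hepatic HepaRG cultures are treated 48 h with test chemicals (maximum 100 uM, 0.5% DMSO vehicle). Expression of BCL2L11 is measured by qRT-PCR against ACTB, GAPDH and POLR2A, with activity in either direction scored relative to vehicle.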

[17] = read-out: Apolipoprotein A-V (APOA5) gene, APOA5 (gene 116519); experiment: LTEA_HepaRG_APOA5: Life Technologies and Expression Analysis (LTEA) Assay for Apolipoprotein A-V (APOA5) gene using HepaRG (AID 2283474)
Outline: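 Concentration-response of APOA5 expression in HepaRG: eight half-log doses to 100 uM, 48 h, qRT-PCR normalized to ACTB/GAPDH/POLR2A, bidirectional fitting with 0.5% DMSO as baseline.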

[18] = read-out: Apoptosis regulator Bcl-2 (Homo sapiens) (UniProt P10415); experiment: LTEA_HepaRG_BCL2: Life Technologies and Expression Analysis (LTEA) Assay for Bcl-2 gene using HepaRG (AID 2283475)
Outline: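 Plated human HepaRG cells are exposed to test chemicals for 48 h across eight concentrations from 100 uM downward in half-log steps (0.5% DMSO). BCL2 expression is then measured by qRT-PCR with housekeeping normalisation and fitted bidirectionally against vehicle.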

Measured: AC50

Sequence of Apoptosis regulator Bcl-2 (Homo sapiens) (P10415 whole entry, looked up): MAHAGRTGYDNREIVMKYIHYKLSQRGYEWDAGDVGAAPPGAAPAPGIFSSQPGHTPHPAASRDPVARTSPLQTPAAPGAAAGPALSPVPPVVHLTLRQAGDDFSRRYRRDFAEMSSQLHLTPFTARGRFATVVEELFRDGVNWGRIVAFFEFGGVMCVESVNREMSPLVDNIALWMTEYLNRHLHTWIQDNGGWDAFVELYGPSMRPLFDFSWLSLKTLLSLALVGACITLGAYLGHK
Sequence of Broad substrate specificity ATP-binding cassette transporter ABCG2 (Homo sapiens) (Q9UNQ0 whole entry, looked up): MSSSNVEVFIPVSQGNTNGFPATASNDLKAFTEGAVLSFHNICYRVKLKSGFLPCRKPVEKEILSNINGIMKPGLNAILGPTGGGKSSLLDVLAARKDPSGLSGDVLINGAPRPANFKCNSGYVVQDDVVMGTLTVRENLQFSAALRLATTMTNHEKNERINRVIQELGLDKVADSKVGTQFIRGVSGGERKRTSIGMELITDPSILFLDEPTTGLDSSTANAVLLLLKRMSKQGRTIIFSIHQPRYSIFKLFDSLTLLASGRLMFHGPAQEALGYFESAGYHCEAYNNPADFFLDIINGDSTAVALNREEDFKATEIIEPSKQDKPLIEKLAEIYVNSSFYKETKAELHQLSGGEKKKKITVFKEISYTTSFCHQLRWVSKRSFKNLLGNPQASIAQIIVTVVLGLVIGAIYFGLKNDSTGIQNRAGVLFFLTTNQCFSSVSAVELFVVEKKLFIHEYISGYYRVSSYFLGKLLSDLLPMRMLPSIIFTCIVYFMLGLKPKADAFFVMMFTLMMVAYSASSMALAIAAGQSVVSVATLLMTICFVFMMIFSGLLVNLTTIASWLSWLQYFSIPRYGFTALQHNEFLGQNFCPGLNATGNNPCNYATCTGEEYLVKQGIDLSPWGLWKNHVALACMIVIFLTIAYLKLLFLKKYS

CCCCOC(=O)CCCCC(=O)OCCCC
inactive: [1] | [2] | [3] | [4] | [5] | [6] | [7] | [8] | [9] | [10] | [11] | [12] | [13] | [14] | [15] | [16] | [17] | [18]

NC1CCCCC1
inactive: [1] | [2] | [3] | [4] | [5] | [6] | [7] | [8] | [9] | [10] | [11] | [12] | [13] | [14] | [15] | [16] | [17] | [18]

CC(C)c1cccc(C(C)C)c1
inactive: [1] | [2] | [3] | [4] | [5] | [6] | [8] | [9] | [10] | [11] | [12] | [13] | [14] | [15] | [16] | [17] | [18]

CCCCCCCCCCCCCCCCO
inactive: [1] | [2] | [3] | [4] | [5] | [6] | [7] | [8] | [9] | [10] | [11] | [12] | [13] | [14] | [15] | [16] | [17] | [18]

CCc1nc(N)nc(N)c1-c1ccc(Cl)cc1
inactive: [1] | [3] | [4] | [5] | [8] | [9] | [12] | [13] | [14] | [16] | [17]
active: [2] 27.2 µM | [6] 74.5 µM | [7] 33 µM | [10] 18.6 µM | [11] 44.2 µM | [15] 32.8 µM | [18] 50 µM
